An excerpt weighted towards active compounds, which were near 7.4% of everything screened.
FLuc counter: qHTS profiling assay for firefly luciferase inhibitor/activator using purifed enzyme and Km concentrations of substrates (counterscreen for miR-21 project); 360,000 tested, 6.9% active; Luciferin 4-monooxygenase (Photinus pyralis), P08659; purified FLuc, Km substrates, luminescence inhibition; Potency, µM (titrated, usually from 57.5 µM), most hits filed as inhibitors; AID 588342, 2011; further: nearly all actives have a fitted effect of over 55% in size
Target sequence (P08659 whole entry, looked up): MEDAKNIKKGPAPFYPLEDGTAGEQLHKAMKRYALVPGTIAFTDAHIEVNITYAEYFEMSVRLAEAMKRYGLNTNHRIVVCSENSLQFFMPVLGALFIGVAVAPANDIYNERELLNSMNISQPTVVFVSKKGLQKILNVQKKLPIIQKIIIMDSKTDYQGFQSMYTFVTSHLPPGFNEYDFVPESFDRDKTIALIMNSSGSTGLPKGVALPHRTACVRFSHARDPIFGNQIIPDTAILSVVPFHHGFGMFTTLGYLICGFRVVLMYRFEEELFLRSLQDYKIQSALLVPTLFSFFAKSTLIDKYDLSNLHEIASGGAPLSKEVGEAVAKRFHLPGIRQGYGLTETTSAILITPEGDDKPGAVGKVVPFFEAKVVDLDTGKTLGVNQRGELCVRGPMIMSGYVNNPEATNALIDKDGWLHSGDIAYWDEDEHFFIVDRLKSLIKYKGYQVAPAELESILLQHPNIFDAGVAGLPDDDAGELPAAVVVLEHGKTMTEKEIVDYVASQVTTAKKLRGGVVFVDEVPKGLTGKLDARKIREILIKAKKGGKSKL
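Biochemical qHTS of compounds, final roughly 60 µM downward over six points, against 10 nM purified firefly luciferase using Km concentrations of substrates (10 uM D-luciferin, 10 uM ATP) in Tris acetate pH 7.5 buffer; luminescence output.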
ELG1 genotoxic: qHTS screen for small molecules that induce genotoxicity in human embryonic kidney (HEK293T) cells expressing luciferase-tagged ELG1. HEK293T ELG1-luciferase reporter, luminescence, 16 h. Potency, µM (highest dose often 46 µM), hits mostly activators. 330,000 tested, 1.3% active; further: nearly all actives have a fitted effect of over 60% in size
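HEK293T cells expressing luciferase-tagged ELG1 were treated with compound or DMSO for 16 hr at 37°C. Luciferase activity was then read after 30 min with ONE-Glo at room temperature; rising signal flags genetic stress.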
SMN2 splice enh: qHTS Assay for Enhancers of SMN2 Splice Variant Expression; 210,000 tested, 2.8% active; AID 1458, 2008; HEK293 SMN2-luciferase splicing reporter, luminescence, 30-36 h; Potency, µM (highest dose often 46.1 µM), actives largely listed as activators; further: nearly all actives have a fitted effect of over 55% in size
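qHTS luciferase splicing reporter: luminescence rises when SMN2 exon 7 is included in transfected HEK293 cells. Compound exposure lasted 30-36 h at 37C, with 4.5 mM final sodium butyrate as control, followed by a ONE-Glo read.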
p53 reactivation: qHTS assay for re-activators of p53 using a Luc reporter; H1299 p53-A138V BP100-luciferase reporter, luminescence, 24 h; Potency, µM (doses to about 92.2 µM), hits mostly activators; 320,000 tested, 0.063% active; AID 504706, 2011; further: nearly all actives have a fitted effect of over 45% in size
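p53-null H1299 cells stably carrying temperature-sensitive p53-A138V and a BP100-luciferase reporter were pinned with compounds (4-point, 1:5 series) and held 24 hrs at 37 deg C. Luminescence was read 10 min after detection reagent.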
Rab9 prom act: qHTS Assay for Rab9 Promoter Activators. Huh7 Rab9 promoter-luciferase reporter, luminescence, 24 h. Potency, µM (highest dose often 9.22 µM), most hits filed as activators. 320,000 tested, 2.8% active; further: nearly all actives have a fitted effect of over 60% in size
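Huh7 cells stably carrying Rab9 promoter–luciferase reporter, plated 1500 cells/well, compound added after 2 h and incubated 24 h at 37 °C; luciferase luminescence then read after 10 min with detection reagent.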
NPC1 prom act: qHTS Assay for NPC1 Promoter Activators; Huh7 NPC1 promoter luciferase reporter, 24 h; Potency, µM (series often up to 9.22 µM), usual class: activators; 320,000 tested, 2.4% active; AID 485313, 2010; further: nearly all actives have a fitted effect of over 60% in size
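Stable NPC1-promoter luciferase Huh7 line; cpd (DMSO) 24 h, 37 °C, 5% CO2; Amplite luciferase reagent 10 min RT; luminescence readout. qHTS format.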
Large screens that a line does not name were inactive. The call rests on the fitted dose curve; in most records, active means well fitted curve in the direction sought with a large enough effect; inconclusive means small, poorly fitted or top-dose-only effect, or another doubt; inactive means no such curve, though single readings can be large; an effect the other way counts as inactive or inconclusive.

Cc1ccc(NC(=O)COC(=O)CCC(=O)c2ccc(Cl)cc2)cc1S(=O)(=O)N(C)C	FLuc counter inconclusive (no result: SMN2 splice enh)
COc1cc(NC(=O)c2noc3c2CCC3)c(OC)cc1Cl	SMN2 splice enh inconclusive
COc1ccc(-c2cc3c(nn2)-c2ccccc2C3=O)cc1	FLuc counter 0.17µM, SMN2 splice enh 1.1µM, Rab9 prom act 0.1µM, NPC1 prom act inconclusive
C=CCN=C1NN=C(c2ccc3c(c2)OCCO3)CS1	FLuc counter 0.675µM, ELG1 genotoxic 0.58µM, Rab9 prom act 0.447µM, NPC1 prom act 1µM
COc1cccc(-n2cc(C(=O)NCc3ccccc3OC)c3ccccc3c2=O)c1	none (no result: ELG1 genotoxic, SMN2 splice enh, p53 reactivation, Rab9 prom act, NPC1 prom act)
O=C(COC(=O)c1ccccc1Br)NC1CCCC1	FLuc counter 17µM, ELG1 genotoxic inconclusive, p53 reactivation inconclusive (no result: SMN2 splice enh)
O=C(Nc1ccc(Cl)c(C(F)(F)F)c1)c1nc2ccccc2nc1N1CCCCC1	none (no result: ELG1 genotoxic, SMN2 splice enh, p53 reactivation, Rab9 prom act, NPC1 prom act)
COc1cc(OC)cc(C(=O)N2CCN(C(=O)c3cccnc3)CC2)c1	none (no result: SMN2 splice enh, p53 reactivation)
COc1ccc(-c2noc(-c3ccoc3C)n2)cc1OC	none (no result: SMN2 splice enh)
COc1ccc(C(=O)Nn2c(SCC(=O)NCc3ccco3)nc3ccccc3c2=O)cc1	FLuc counter 0.213µM, ELG1 genotoxic inconclusive, SMN2 splice enh inconclusive, Rab9 prom act 0.0891µM, NPC1 prom act 0.316µM
CCCC1(C(=O)OC)C=C2C(=C(C(C)C)C(=O)C2C)CN1 (centres undefined)	none (no result: FLuc counter, ELG1 genotoxic, p53 reactivation, Rab9 prom act, NPC1 prom act)
CCc1cc(C(=O)Nc2ncccc2O)sc1C	FLuc counter 1.3µM, ELG1 genotoxic 0.33µM, Rab9 prom act 2.5µM, NPC1 prom act 1.1µM (no result: SMN2 splice enh)
CCN(CC)C(=O)Cn1c(SCC(=O)Nc2ccc(F)cc2)nc2ccccc21	none (no result: ELG1 genotoxic, SMN2 splice enh, p53 reactivation, Rab9 prom act, NPC1 prom act)
CC(=O)c1cccc(NC(=O)c2ccco2)c1	none
COc1ccc(-c2cn(Cc3ccc4c(c3)C(=O)c3ccccc3C4=O)nn2)cc1	none (no result: SMN2 splice enh, p53 reactivation)
CCCCN1C(=O)c2[nH]nc(-c3ccccc3O)c2C1c1ccc(OCc2ccccc2)cc1 (centres undefined)	none (no result: ELG1 genotoxic, p53 reactivation, Rab9 prom act, NPC1 prom act)
Cc1ccc2c(c1)N(C(=O)CCC(=O)NCc1cccc(F)c1)CC(C)O2 (centres undefined)	none (no result: ELG1 genotoxic, SMN2 splice enh, p53 reactivation, Rab9 prom act, NPC1 prom act)
O=C(Nc1ccccc1Br)c1ccc(N2CCCC2=O)cc1	FLuc counter 15.1µM, ELG1 genotoxic inconclusive, Rab9 prom act 2.51µM, NPC1 prom act inconclusive (no result: SMN2 splice enh)
O=C(OCC(=O)N1CCCCCC1)c1ccc[nH]c1=O	none (no result: FLuc counter, SMN2 splice enh, Rab9 prom act, NPC1 prom act)
COC(=O)c1c(SC)nc2ccccc2c1OCc1ccc(Cl)cc1	none (no result: ELG1 genotoxic, SMN2 splice enh, p53 reactivation, Rab9 prom act, NPC1 prom act)
CC(=O)c1ccc(N2CCN(C(=O)c3ccco3)CC2)c(F)c1	ELG1 genotoxic inconclusive, SMN2 splice enh 2.82µM, Rab9 prom act inconclusive, NPC1 prom act inconclusive (no result: p53 reactivation)
Cc1cccc(-n2c(SCC(=O)N3CCC(C(=O)O)CC3)nc3ccccc3c2=O)c1C	none (no result: SMN2 splice enh)
CSc1ncc2c(n1)-c1ccccc1N(Cc1ccc(F)cc1)S2(=O)=O	none (no result: ELG1 genotoxic, SMN2 splice enh, p53 reactivation, Rab9 prom act, NPC1 prom act)
Cc1nn(-c2ccccc2)c2sc(C(=O)Nc3ccc(Cl)cc3Cl)cc12	none (no result: ELG1 genotoxic, p53 reactivation, Rab9 prom act, NPC1 prom act)
COc1ccc(C(=O)Nc2cccc(-c3ccc(N4CCOCC4)nn3)c2)cc1	FLuc counter 2.4µM, p53 reactivation inconclusive, Rab9 prom act 4µM, NPC1 prom act inconclusive (no result: SMN2 splice enh)
Cc1cc(C)c2nc(N3CCN(C(=O)c4ccco4)CC3)sc2c1	FLuc counter 16.9µM, Rab9 prom act inconclusive (no result: SMN2 splice enh)
COc1cccc(OCc2cc(C(=O)N(C)Cc3nc(C)cs3)no2)c1	FLuc counter 12µM, ELG1 genotoxic 12µM, p53 reactivation inconclusive, Rab9 prom act 2.2µM, NPC1 prom act 3.2µM (no result: SMN2 splice enh)
Cc1[nH]c2ccc(C(=O)OCC(=O)Nc3cccc(S(N)(=O)=O)c3)cc2c1C	FLuc counter 17µM (no result: SMN2 splice enh)
O=C(O)Cc1cc(I)c(Oc2cc(I)c(O)c(I)c2)c(I)c1	none (no result: FLuc counter, ELG1 genotoxic, p53 reactivation, Rab9 prom act, NPC1 prom act)
CC12CCC(=O)N1C(C(=O)NCc1ccccc1Cl)CS2 (centres undefined)	none (no result: SMN2 splice enh)
COc1cc(OC)cc(C(=O)Nc2cccc(-c3ccc(N4CCOCC4)nn3)c2)c1	FLuc counter 1.5µM, ELG1 genotoxic inconclusive, Rab9 prom act inconclusive, NPC1 prom act inconclusive (no result: SMN2 splice enh)
Cc1ccc(C(=O)Nc2ccc(C(F)(F)F)n(C)c2=O)cc1	FLuc counter 4.3µM, ELG1 genotoxic inconclusive, SMN2 splice enh 22µM, Rab9 prom act 3.2µM

Screening results as filed in PubChem BioAssay.
